Experimental data from PubChem BioAssay AID1745848 (National Center for Advancing Translational Sciences (NCATS), 2022).
In all, about 2,100 compounds went through this assay and about 940 (45%) were called active. Roughly 48% stayed inconclusive and do not appear here. The call rests on the fitted dose curve; in most records, active means well fitted inhibition curve with a large enough effect; inconclusive means small, poorly fitted or top-dose-only effect; inactive means no such curve, though single readings can be large or run the other way. The set was probably picked from earlier hits. Some of the results follow.
Potency means the concentration at half of the fitted maximal effect.

Experiment: Confirmatory qHTS for Inhibitors of ATXN expression; further: nearly all actives have a fitted effect of over 65% in size
Conditions: ATXN2-luciferase reporter cells, luminescence, 24 h; series mostly up to 11.5 µM
In short: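 Cells carrying ATXN2-luciferase reporter exposed 24 h at 37 C to compound. Viability then read by CellTiter-Fluor (25 uM GF-AFC, 30 min), followed by SteadyGlo luminescence; medium-only wells set 100% inhibition.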
For `O=C(Nc1ccc(Cl)c(Cl)c1)Nc1nnc(CSc2ccccc2)s1`, the Potency was 1.78 µM (active). For `CC[C@]12c3[nH]c4ccc(Cl)cc4c3CCN1C(=O)[C@@H](CC(=O)NCC13CC4CC(CC(C4)C1)C3)C[C@@H]2C(=O)N1CCN(C(=O)c2ccco2)CC1`, the Potency was 3.55 µM (active). With `O=C(NC(Nc1nc2ccc([N+](=O)[O-])cc2s1)(C(F)(F)F)C(F)(F)F)c1ccccc1` the Potency was 0.355 µM (active). For `Cc1cc(OCC(=O)NC(C)c2ccccc2)ccc1[N+](=O)[O-]` (centres undefined), the Potency was “inactive”. In the case of `O=C1N/C(=N/N=C/c2ccccc2O)SC1Cc1ccc(F)cc1` (centres undefined), the Potency is reported as 15.8 µM (active). With `CC(=O)Oc1ccc(N(C(C)=O)S(=O)(=O)c2ccc(C)cc2)c2ccccc12` the Potency was 3.16 µM (active). In the case of `COc1cccc(C=NNC(=O)c2ccncc2)c1O`, the Potency is reported as 15.8 µM (active). For `O=C(/C=C/NNC(=O)c1ccccc1)c1ccc([N+](=O)[O-])cc1`, the Potency was 3.16 µM (active). In the case of `CCN(CC)CCNC(=O)c1ccc(NC(=O)Cc2cccc3ccccc23)cc1`, the Potency is reported as 3.98 µM (active). With `CCc1cc2c(N3CCN(c4nnc(CC)s4)CC3)ncnc2s1` the Potency was 3.55 µM (active). In the case of `COc1cc(C)c(C(=O)CC(=O)c2c(C)cc(OC)cc2C)c(C)c1`, the Potency is reported as “inactive”. For `COc1ccc(C(NC(=O)c2cccnc2)c2cc(Cl)c3cccnc3c2O)cc1OC` (centres undefined), the Potency was 2.51 µM (active). In the case of `CCOc1cc(/C=N/Nc2cc(C)nc(-n3nc(C)cc3C)n2)ccc1O`, the Potency is reported as 0.708 µM (active). For `Cn1c(NCCN2CCCC2)nc2cc(-c3ccsc3)sc2c1=O`, the Potency was 28.2 µM (active). With `O=[N+]([O-])c1c(Nc2ccccn2)cc(Cl)c2nonc12` the Potency was 7.94 µM (active). With `COc1cccc(/C=N/NC(=O)c2cc(-c3ccccn3)nc3ccccc23)c1O` the Potency was 2.82 µM (active). For `CN(C)c1ccc(C(=O)N/N=C/c2cc(Br)cc(Br)c2O)cc1`, the Potency was 1.41 µM (active). In the case of `CN(C)CCNc1ccc2ncn3c4ccc(O)cc4c(=O)c1c23`, the Potency is reported as 1 µM (active). In the case of `CN[C@H]1C[C@H]2c3[nH]c4ccc(-c5ccc(OC)cc5)cc4c3CCN2C(=O)[C@H]1[C@H](C)O`, the Potency is reported as 3.16 µM (active). In the case of `CCc1ccccc1OCC(=O)Nc1nc(-c2cccnc2)cs1`, the Potency is reported as 14.1 µM (active). For `Cc1nc2c(OCc3cc(Cl)cc(Cl)c3)cccn2c1N(C)C(=O)CCC1CCCC1`, the Potency was 22.4 µM (active). In the case of `O=C1/C(=C/c2ccc([N+](=O)[O-])cc2)C=C(c2ccccc2)N1c1ccc(O)cc1`, the Potency is reported as 2.51 µM (active). With `O=c1c2c(nc3c(-c4ccc(Cl)cc4)c[nH]n13)CCCC2` the Potency was 1.26 µM (active). With `Cc1[nH]n(-c2ccccc2)c(=O)c1C=Nc1cccc2cccnc12` the Potency was 1.78 µM (active). For `CCN(CC)S(=O)(=O)c1cc(NC(=O)C2CCN(c3ncnc4sc(C)c(C)c34)CC2)ccc1Cl`, the Potency was 3.55 µM (active). In the case of `O=[N+]([O-])c1ccc(NC(c2ccccc2)c2ccc3cccnc3c2O)cc1` (centres undefined), the Potency is reported as 1.26 µM (active). With `Oc1ccc(C[C@@H]2CNCCN2CCc2cc(C(F)(F)F)cc(C(F)(F)F)c2)cc1` the Potency was 3.16 µM (active). For `O=C(Oc1c(CN2CCOCC2)cc(Cl)c2cccnc12)c1ccccc1`, the Potency was 3.55 µM (active). For `CC(C)c1ccc(S(=O)(=O)c2cc3cc(Br)ccc3oc2=O)cc1`, the Potency was 25.1 µM (active). For `O=C(N/N=C(\c1ccccc1)c1ccccn1)c1ccccc1Cl`, the Potency was 3.55 µM (active). In the case of `Cc1[nH]c2ccccc2c1C1=NNC(=Nc2ccc(F)cc2)SC1`, the Potency is reported as 31.6 µM (active). In the case of `O=c1cc(N2CCN(c3cccc(Cl)c3)CC2)[nH]c(=O)n1C1CCCCC1`, the Potency is reported as 0.355 µM (active). For `CCCc1nc(NC2CCCCC2)c(C#N)c2c1COC(C)(C)C2`, the Potency was “inactive”. For `Cc1c(OCC(=O)NC2CC(C)(C)NC(C)(C)C2)ccc2c1oc(=O)c1ccccc12`, the Potency was 2.82 µM (active). For `O=C(NNC(=O)C12CC3CC(CC(C3)C1)C2)c1ccccn1`, the Potency was 8.91 µM (active). In the case of `C/C(=N\NC(=O)c1cccc2ccccc12)c1ccccn1`, the Potency is reported as 0.708 µM (active). With `CCCCC(=O)NC(c1ccco1)c1cc(Cl)c2cccnc2c1O` (centres undefined) the Potency was 3.55 µM (active). For `CCOC(=O)c1ccc2ncc(C(=O)OCC)c(Nc3ccc(N4CCOCC4)cc3)c2c1`, the Potency was 3.98 µM (active). For `O=c1oc2ccccc2c(O)c1Cc1cc(Cl)c2cccnc2c1O`, the Potency was 15.8 µM (active). For `CC1Cc2cc(-c3csc(NC(=O)Cc4cccs4)n3)ccc2N1S(C)(=O)=O` (centres undefined), the Potency was 3.98 µM (active). For `CCCCC1C(=O)CC[C@H]2[C@@H]1CC(=O)[C@@H]2C/C=C\CCCC(=O)O` (some centres undefined), the Potency was “inactive”. With `CCN(CC)CCC(=O)Nc1cccc2c1C(=O)c1ccccc1C2=O` the Potency was 1.58 µM (active). In the case of `Cc1ccc(-c2cc(C(=O)N/N=C/c3ccccc3O)n[nH]2)o1`, the Potency is reported as 7.08 µM (active). In the case of `O=c1c(Cc2ccccc2)c(O)nc2n1CCS2`, the Potency is reported as “inactive”. For `COc1cc(C#Cc2c(-c3cncn3C)n(C)c3ccc(-c4cnc(OC)nc4)cc23)cc(OC)c1`, the Potency was 3.16 µM (active). For `CC(=O)c1sc(NC(=O)c2cc(-c3ccccc3)nn2-c2ccccc2)nc1C`, the Potency was “inactive”. For `CN(C)c1cc[n+](CC(=O)c2ccc(-c3ccccc3)cc2)cc1`, the Potency was 2.24 µM (active). In the case of `CN(Cc1cnc2nc(N)nc(N)c2n1)c1ccc(C(=O)NC(CCC(=O)O)C(=O)O)c2ccccc12` (centres undefined), the Potency is reported as 0.1 µM (active). For `CCCCC(=O)NC(c1ccccc1)c1ccc2cccnc2c1O` (centres undefined), the Potency was 2.82 µM (active). For `Cc1ccccc1C(=O)N1CCN(c2ccc(NC(=O)c3ccc4c(c3)OCCO4)cc2)CC1`, the Potency was 3.98 µM (active). In the case of `O=C(COc1ccc(Cl)cc1)N/N=C/c1cccc2cccnc12`, the Potency is reported as 25.1 µM (active). For `COc1ccccc1N1CCN(C(=O)c2cc3c(C)nc4ccccc4c3o2)CC1`, the Potency was 3.55 µM (active). For `Cc1cccc(NC(=O)CCC(=O)N/N=C/c2ccc(O)cc2O)c1`, the Potency was 3.16 µM (active). With `O=C(Nc1nc(-c2ccccn2)cs1)c1ccco1` the Potency was 4.47 µM (active). With `O=C(NN=Cc1ccc(O)cc1O)c1ccccc1NS(=O)(=O)c1cccs1` the Potency was 2.82 µM (active). In the case of `N#CCc1nc2ccccc2c(=O)[nH]1`, the Potency is reported as “inactive”. For `CCCC(=O)Nc1c(C(=O)OCC)[nH]c2ccccc12`, the Potency was “inactive”. For `Cc1ccc2[nH]c(O)c(N=NC(=O)C3CC3c3ccccc3)c2c1Br` (centres undefined), the Potency was “inactive”. For `COc1cccc2c1C(=O)c1c(O)c3c(c(O)c1C2=O)C[C@](O)(C(C)=O)C[C@H]3O[C@@H]1C[C@@H](N)[C@@H](O)[C@@H](C)O1`, the Potency was 0.282 µM (active). With `O=C(NCC1CC1)c1ccc2c(c1)S(=O)(=O)c1cc(Cl)ccc1C2=O` the Potency was “inactive”. In the case of `CC(C)(C)c1ccc(NC(=O)N2CCCN(c3c(Cl)cncc3Cl)CC2)cc1`, the Potency is reported as “inactive”. In the case of `CCn1cc(C(=O)NCc2ccccc2)c(=O)c2cc(F)c(N3CCN(C(=O)c4ccco4)CC3)cc21`, the Potency is reported as 28.2 µM (active). For `CCCC(=O)NC(c1ccc(OC)c(OC)c1)c1cc(Cl)c2cccnc2c1O` (centres undefined), the Potency was 2.51 µM (active). In the case of `O=C(Nc1ccc(CN2CCCCC2)cc1)Nc1ccc(Br)cc1Cl`, the Potency is reported as 25.1 µM (active). In the case of `Fc1ccc2[nH]c3c(N4CCc5ccccc5C4)ncnc3c2c1`, the Potency is reported as 3.98 µM (active). For `Cc1[nH]n2c(=O)cc(C(C)(C)C)nc2c1-c1ccccc1`, the Potency was 7.08 µM (active). For `COc1cccc(/C=N/NC(=O)c2ccc(-c3ccccc3)cc2)c1O`, the Potency was 2 µM (active). With `NS(=O)(=O)c1ccc(CCNc2nn3c(-c4cccc(OC(F)(F)F)c4)cnc3s2)cc1` the Potency was 3.55 µM (active). In the case of `O=C(NN=C(c1ccccc1)c1ccccn1)c1ccccc1`, the Potency is reported as 2.24 µM (active). With `Oc1ccc(C2CNCc3sccc32)cc1O` (centres undefined) the Potency was “inactive”. With `O=C(Nc1nnc(C2CC2)o1)c1ccc(S(=O)(=O)N2CCCc3ccccc32)cc1` the Potency was 7.08 µM (active). With `COc1cccc(C2CC(c3c(-c4ccccc4)c4cc(Cl)ccc4[nH]c3=O)=NN2S(C)(=O)=O)c1OC` (centres undefined) the Potency was 2.82 µM (active). With `O=[N+]([O-])c1ccccc1S(=O)(=O)Nc1cccc2cccnc12` the Potency was 10 µM (active). With `O=C(CN1c2cccc3cccc(c23)S1(=O)=O)NCc1ccc(Cl)cc1` the Potency was “inactive”. In the case of `Cc1onc(-c2c(Cl)cccc2Cl)c1C(=O)N/N=C(\N)COc1ccc(Cl)cc1`, the Potency is reported as 2.51 µM (active). With `C/C(=N\NC(=O)C(C)n1nc(C)c([N+](=O)[O-])c1C)c1ccccc1O` (centres undefined) the Potency was 3.16 µM (active). For `Cc1cccc(/C=N/NC(=O)c2c(-c3ccccc3)noc2C)c1O`, the Potency was 1.26 µM (active). With `CCOc1ccc(NCc2cccn2-c2nnc(N3CCC(C(=O)NCCCN4CC(C)CC(C)C4)CC3)s2)cc1` (centres undefined) the Potency was 3.16 µM (active). For `O=C(CCc1ccccc1)N/N=C/c1cc(Br)ccc1O`, the Potency was 1.12 µM (active). With `COc1cc(C(=O)OC(C)C(=O)N2CCc3ccccc3C2)ccc1OCC(=O)N1CCOCC1` (centres undefined) the Potency was “inactive”. For `CCCCCn1c(CN2CCN(c3cccc(Cl)c3)CC2)nc2c1c(=O)[nH]c(=O)n2C`, the Potency was 25.1 µM (active). In the case of `COc1ccccc1/C=C\C(=O)NCC(=O)N/N=C/c1cccc(OC)c1O`, the Potency is reported as 12.6 µM (active). For `Cc1ccc2cc(C3C(C#N)=C(N)Oc4c3ccc3cccnc43)c(=O)[nH]c2c1` (centres undefined), the Potency was 6.31 µM (active). In the case of `COc1ccccc1N1C(=O)N(C(C)=O)C2C1Nc1ccccc1N2C` (centres undefined), the Potency is reported as “inactive”. For `Cc1cc(SCC(=O)N/N=C/c2ccc(O)cc2O)c(C)cc1Br`, the Potency was 5.62 µM (active). In the case of `O=C(NCC1CCCO1)c1cccc(Oc2ccc([N+](=O)[O-])cc2Cl)c1` (centres undefined), the Potency is reported as “inactive”. With `O=C(CNc1ccccc1)N/N=C/c1c(O)ccc2ccccc12` the Potency was 0.562 µM (active). For `Cc1ccc(/C=N/NC(=O)C2=NNC(c3ccccc3)(c3ccccc3)C2)c(O)c1`, the Potency was 2.82 µM (active). In the case of `O=C(N/N=C/c1ccccc1O)C1CCCC1`, the Potency is reported as 28.2 µM (active).
